Test results as given in PubChem BioAssay.
Calls of active or inactive are those of the source.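 The calls were made as follows, unless noted: active = NADPH fluorescence slope more negative than the mean of all samples by about 3 SD, 99.7% confidence; inactive = the rest.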

Experiments:
[1] = inhibitors of TNFa-induced NFkB p65 translocation, primary screen, imaging, HUVEC, MLSMR starter and 10KST1 sets (AID 438;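 active = inhibition above 20% together with a positive visual image hit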;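 also: compound added about 3h40 before a 20 min TNFalpha stimulation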;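 as to inhibition: signal is the nuclear over cytoplasmic p65 intensity ratio per well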); conditions: HUVEC TNFa-induced p65 nuclear translocation; cell count: measured here: nuclei count (cytotoxicity indicator), at 2.08 µM; inhibition: at 2 µM, stronger effect = higher value, 0% TNFa-plus-vehicle, 100% no-TNFa wells
[2] = reduction of polyQ htt aggregates in cells – imaging, exon1htt(103Q)mCFP cells, high-content imaging, primary screen (AID 483;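 active = visual image review flags a hit and inhibition of aggregation exceeds 20%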;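 also: compound exposure lasted 3 days before fixation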;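 as to nuclei count: percent of the per-plate median nuclei count of sample wells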); conditions: exon1htt(103Q)mCFP cell line, aggregate imaging, at 2 µM; inhibition of aggregation: stronger effect = higher value; nuclei count: measured here: cell count, toxicity
[3] = endothelial E-selectin expression blockers – imaging, HUVEC, immunofluorescence, MLSMR starter and 10KST1 sets, primary screen (AID 487;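 active = visually confirmed hit in the image check and inhibition above 20%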;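 as to inhibition: signal is fraction of cell area covered by stained E-selectin grains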;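 as to nuclei count: 100% = median nuclei count of all wells on the same plate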); conditions: HUVEC TNFalpha-induced E-selectin immunofluorescence imaging, at 2 µM; inhibition: stronger effect = higher value; nuclei count: measured here: cell number, toxicity
[4] = molecular target: Voltage-gated potassium channel subunit beta-2 (Rattus norvegicus) (UniProt P62483); test: inhibitors of rat Kvbeta2 reductase activity – biochemical, NADPH fluorescence, primary screen (AID 622;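 active = fluorescence slope higher than the sample average by over 3 SD, cut at about -0.22 in these data, passing the limit was not always enough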;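 also: slope of raw intensity against log time taken from 70 to 1610 s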); conditions: recombinant KvBeta, 4-cyanobenzaldehyde reduction, at 10 µM, stronger effect = higher value
Voltage-gated potassium channel subunit beta-2 (Rattus norvegicus), sequence (P62483 whole entry, looked up): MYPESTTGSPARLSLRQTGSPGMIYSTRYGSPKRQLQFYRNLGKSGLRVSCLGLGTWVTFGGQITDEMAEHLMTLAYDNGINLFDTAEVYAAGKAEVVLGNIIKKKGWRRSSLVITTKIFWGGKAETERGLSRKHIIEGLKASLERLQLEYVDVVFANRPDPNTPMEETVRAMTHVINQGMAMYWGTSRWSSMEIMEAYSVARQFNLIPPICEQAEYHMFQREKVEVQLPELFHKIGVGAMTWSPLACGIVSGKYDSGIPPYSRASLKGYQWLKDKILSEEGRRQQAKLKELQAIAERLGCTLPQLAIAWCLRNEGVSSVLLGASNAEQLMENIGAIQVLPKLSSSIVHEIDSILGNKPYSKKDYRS

[5] = molecular target: Voltage-gated potassium channel subunit beta-2 (Rattus norvegicus) (UniProt P62483); test: enhancers of rat Kvbeta2 NADPH turnover – biochemical, NADPH fluorescence, primary screen (AID 623); conditions: Recombinant KvBeta, NADPH fluorescence decrease slope, 10 min; at 10 µM; stronger effect = lower value;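 also: fluorescence intensity change per second fitted from 20 to 320 s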
[6] = molecular target: Alpha-2C adrenergic receptor (Homo sapiens) (UniProt P18825); test: compounds altering alpha2C-coupled GIRK flux – cell-based, HEK293 alpha2C/GIRK1/2, thallium flux, primary screen (AID 624;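 active = fluorescence slope after compound addition differing from the mean of all screened samples at 99.7% confidence, in either direction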;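 also: slope of fluorescence ratio to pre-addition baseline per second over 15 to 24 s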); conditions: thallium flux BTC fluorescence, at 10 µM, actives lie on both sides
Alpha-2C adrenergic receptor (Homo sapiens), sequence (P18825 whole entry, looked up): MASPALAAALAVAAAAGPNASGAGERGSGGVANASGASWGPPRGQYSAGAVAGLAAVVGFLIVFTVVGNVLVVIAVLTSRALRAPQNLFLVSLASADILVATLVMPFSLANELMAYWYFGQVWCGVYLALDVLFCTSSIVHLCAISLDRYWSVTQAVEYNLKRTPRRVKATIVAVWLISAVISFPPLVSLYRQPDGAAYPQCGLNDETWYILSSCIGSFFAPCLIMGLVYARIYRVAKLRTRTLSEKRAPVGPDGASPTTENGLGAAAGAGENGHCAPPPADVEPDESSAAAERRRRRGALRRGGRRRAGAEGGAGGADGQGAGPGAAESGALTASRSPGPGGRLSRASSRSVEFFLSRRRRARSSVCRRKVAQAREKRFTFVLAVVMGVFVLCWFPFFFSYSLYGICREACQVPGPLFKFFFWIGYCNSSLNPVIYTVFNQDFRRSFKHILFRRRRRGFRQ

[7] = blockers of RIG-like receptor reporter activation – cell-based, Sendai virus stimulus, luciferase, 10K MLSCN set, TLR/RLR signaling modifier project, primary screen (AID 602276;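 active = inhibition at or above 50% at 10 µM; inactive = inhibition below 50%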;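 also: firefly luciferase from ISG56 promoter only with Renilla not read in this screen; 0% = Sendai virus plus DMSO and 100% = medium plus DMSO without virus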); conditions: HEK293 RL24 IRF3 luciferase reporter, at 10 µM, stronger effect = higher value
[8] = TLR3 IRF3 reporter activation blockers – cell-based, poly I:C stimulus, luciferase, 10K MLSCN set, primary screen (AID 602277;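 active = inhibition of the reporter signal at or above 50%; inactive = inhibition below 50%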); conditions: HEK293-TLR3 RL24 IRF3 luciferase reporter, at 10 µM, stronger effect = higher value

Row | Compound | cell count [1] | inhibition [1] | inhibition of aggregation [2] | nuclei count [2] [%] | inhibition [3] | nuclei count [3] [%] | fluorescence slope [4] | NADPH fluorescence slope [5] | slope [6] | inhibition [7] | inhibition [8]
1 | CCn1cc(S(=O)(=O)CC(=O)Nc2ccc(OC)cc2)c2ccccc21 | 624 | -2.4% (inactive) | 7% (inactive) | 82.1 | -16.8% (inactive) | 115 | -0.528 (inactive) | -4.7e-05 (inactive) | 0.00751 (inactive) | 7.03% (inactive) | 16.6% (inactive)
2 | OC1C=CSc2nc3ccccc3n21 (stereo not drawn) | 398 | 4.9% (inactive) | -12.9% (inactive) | 102 | -50.3% (inactive) | 113 | -0.467 (inactive) | -3.8e-05 (inactive) | 0.00527 (inactive) | 4.8% (inactive) | 17.8% (inactive)
3 | CC(=O)OC(C(=O)NC1CCCCC1)c1ccncc1 (stereo not drawn) | 614 | -8.1% (inactive) | -3.6% (inactive) | 105 | -147% (inactive) | 107 | -0.498 (inactive) | -3e-05 (inactive) | 0.00464 (inactive) | 8.21% (inactive) | 13.3% (inactive)
4 | Cc1cc(NC(=O)COc2cccc(C)c2C)no1 | 684 | 6.5% (inactive) | -9.8% (inactive) | 104 | -16.6% (inactive) | 121 | -0.549 (inactive) | -2.5e-05 (inactive) | 0.00696 (inactive) | -0.401% (inactive) | 0.183% (inactive)
5 | COc1ccc(OC)c(NC(=O)CCN2CCC(C)CC2)c1 | 446 | -6.2% (inactive) | 15.7% (inactive) | 101 | -120% (inactive) | 220 | -0.59 (inactive) | -3.6e-05 (inactive) | 0.00565 (inactive) | -15.8% (inactive) | -0.553% (inactive)
6 | O=C(CSc1nc2ccccc2s1)N1CCN(C(=O)c2ccco2)CC1 | 394 | 0.5% (inactive) | 10% (inactive) | 104 | -45.3% (inactive) | 102 | -0.377 (inactive) | 9e-06 (inactive) | 0.00381 (inactive) | 7.64% (inactive) | 22.8% (inactive)
7 | CCn1c(Cc2ccccc2)nnc1SCC(=O)Nc1cc(C)on1 | 629 | -3.3% (inactive) | 5.6% (inactive) | 102 | -15.6% (inactive) | 112 | -0.513 (inactive) | -3.3e-05 (inactive) | 0.0074 (inactive) | -8.42% (inactive) | 23% (inactive)
8 | Cc1cc(=O)[nH]c(SCc2nc3ncccn3c2Br)n1 | 636 | -2.4% (inactive) | -10.4% (inactive) | 76.5 | -32.2% (inactive) | 107 | -0.27 (inactive) | -6.4e-06 (inactive) | 0.00645 (inactive) | 8.84% (inactive) | 23.4% (inactive)
9 | Cc1cc(C(N)=O)c2cc(Br)ccc2n1 | 367 | 5.5% (inactive) | 0.7% (inactive) | 94.5 | -54% (inactive) | 120 | -0.436 (inactive) | -5.1e-05 (inactive) | 0.0072 (inactive) | 4.62% (inactive) | 32.5% (inactive)
10 | COc1ccc(C(c2nnnn2C2CCCC2)N2CCC(C)CC2)c(OC)c1 (stereo not drawn) | 584 | -7.1% (inactive) | -6.5% (inactive) | 102 | -5.7% (inactive) | 109 | -0.571 (inactive) | 1.2e-05 (inactive) | 0.005 (inactive) | 2.52% (inactive) | 3.27% (inactive)
11 | CC(=O)NCc1nc2ccccc2n1C(C)C | 518 | 13% (inactive) | 15.8% (inactive) | 110 | 6.4% (inactive) | 119 | -0.575 (inactive) | -3.7e-05 (inactive) | 0.00817 (inactive) | 7.73% (inactive) | 21.5% (inactive)
12 | Cc1nn(-c2ccccc2)c(Cl)c1C(=O)NCC(=O)O | 296 | 3.9% (inactive) | -6.8% (inactive) | 100 | -22.6% (inactive) | 117 | -0.399 (inactive) | -6.1e-05 (inactive) | 0.00396 (inactive) | 11.2% (inactive) | 25.8% (inactive)
13 | COc1cccc(CNC(=O)CCS(=O)(=O)c2cccc3nsnc23)c1 | 667 | -6.5% (inactive) | -34.5% (inactive) | 112 | 8.1% (inactive) | 109 | -0.513 (inactive) | -3.9e-05 (inactive) | 0.00504 (inactive) | 13.8% (inactive) | 24.3% (inactive)
14 | O=C(Nc1ccncc1)c1cccc(F)c1 | 559 | -6.9% (inactive) | -1.2% (inactive) | 95.4 | -13.5% (inactive) | 68.8 | -0.375 (inactive) | -4.9e-05 (inactive) | 0.00567 (inactive) | 12.9% (inactive) | 13.8% (inactive)
15 | CCOC(=O)CC(=O)c1cc(OC)c(OC)c(OC)c1 | 640 | -0.6% (inactive) | -4.2% (inactive) | 105 | -56% (inactive) | 106 | -0.432 (inactive) | -2.1e-05 (inactive) | 0.00534 (inactive) | 5.89% (inactive) | 12.4% (inactive)
16 | CC(C)C(=O)Nc1ccc2c(c1)nc1n2CCSC1 | 378 | -2.5% (inactive) | -0.8% (inactive) | 113 | -3.7% (inactive) | 109 | -0.361 (inactive) | 1.9e-05 (inactive) | 0.00311 (inactive) | -12.7% (inactive) | -20.2% (inactive)
17 | CCOC(=O)Cc1cc(=O)n2[nH]c(C)c(-c3ccc(OC)cc3)c2n1 | 652 | -0.3% (inactive) | 19.2% (inactive) | 94 | 0.6% (inactive) | 102 | -0.301 (inactive) | 1.1e-05 (inactive) | 0.00404 (inactive) | 14.2% (inactive) | 22.5% (inactive)
18 | Cc1noc(/C=C/N(C)C)c1S(=O)(=O)N1CCCC(C(=O)NCCC2=CCCCC2)C1 (stereo not drawn) | 518 | 0.9% (inactive) | -2.1% (inactive) | 105 | -25.3% (inactive) | 115 | -0.548 (inactive) | -1.2e-05 (inactive) | 0.00579 (inactive) | 1.59% (inactive) | -0.365% (inactive)
19 | CCOc1ccc(S(=O)(=O)N2CCN(c3ccc(C)cc3C)CC2)cc1 | 821 | 5.7% (inactive) | -66.1% (inactive) | 98.4 | -30.7% (inactive) | 110 | -0.578 (inactive) | -2.7e-05 (inactive) | 0.00897 (inactive) | -5.26% (inactive) | 11.7% (inactive)
20 | CN1/C(=C\C(=O)Nc2cccnc2)c2ccccc2CC1(C)C | 360 | -5% (inactive) | -8.4% (inactive) | 91.1 | -31.3% (inactive) | 117 | -0.401 (inactive) | -4.2e-05 (inactive) | 0.00677 (inactive) | 18.7% (inactive) | 19.4% (inactive)
21 | CCOC(=O)C1CCN(c2c(N3CCCC(C(=O)OCC)C3)c(=O)c2=O)CC1 (stereo not drawn) | 838 | 3.2% (inactive) | -6.4% (inactive) | 101 | -138% (inactive) | 115 | -0.616 (inactive) | 9.3e-06 (inactive) | 0.0058 (inactive) | -1.39% (inactive) | 19.7% (inactive)
22 | Cc1nnc(SCC(=O)Nc2c(Cl)cccc2Cl)[nH]c1=O | 598 | 1.1% (inactive) | 17.6% (inactive) | 87 | 17.8% (inactive) | 103 | -0.553 (inactive) | -4.3e-05 (inactive) | 0.00796 (inactive) | 8.99% (inactive) | 41.1% (inactive)
23 | Cc1c(C(=O)NC2CCCc3ccccc32)oc2ccc(S(=O)(=O)N3CCOCC3)cc12 (stereo not drawn) | 500 | -3% (inactive) | 27.1% (inactive) | 76.4 | -32.9% (inactive) | 110 | -0.489 (inactive) | -6.3e-05 (inactive) | 0.0079 (inactive) | 17.5% (inactive) | 14.6% (inactive)
24 | O=C(CC(SCCO)c1ccc2c(c1)OCO2)c1ccco1 (stereo not drawn) | 538 | -10.2% (inactive) | -17.3% (inactive) | 114 | -60.6% (inactive) | 128 | -0.602 (inactive) | -5.3e-06 (inactive) | 0.00625 (inactive) | -31.1% (inactive) | -69.6% (inactive)
25 | O=C(NCc1cccs1)C1CC(=O)N(c2ccccc2)C1 (stereo not drawn) | 345 | -0.5% (inactive) | 11.8% (inactive) | 98.2 | -28.7% (inactive) | 84 | -0.625 (inactive) | 3.2e-06 (inactive) | 0.00459 (inactive) | 2.75% (inactive) | 4.93% (inactive)
26 | COC(=O)c1cccc(NC(=O)CSc2nnc(COc3ccccc3)n2C)c1 | 671 | -5.4% (inactive) | -2.2% (inactive) | 101 | -88% (inactive) | 135 | -0.436 (inactive) | -4.3e-05 (inactive) | 0.00598 (inactive) | 11.9% (inactive) | 14% (inactive)
27 | O=C(CSc1nc2ccccc2o1)Nc1ccccc1 | 728 | 11.1% (inactive) | 0.9% (inactive) | 100 | -10.4% (inactive) | 106 | -0.285 (inactive) | -8e-06 (inactive) | 0.00667 (inactive) | -21.3% (inactive) | -87.6% (inactive)
28 | O=C(NCC1CCCO1)C1CCC(CNS(=O)(=O)c2ccccc2)CC1 (stereo not drawn) | 341 | 8.1% (inactive) | -6% (inactive) | 110 | -24.2% (inactive) | 115 | -0.499 (inactive) | -4e-05 (inactive) | 0.00661 (inactive) | 7.1% (inactive) | 10.8% (inactive)
